{"source": "PubChem BioAssay (Tox21)", "note": "Unmarked numbers belong to inactive results. Calls of active or inactive are those of the source. Calls come from the whole dose curve; as a rule, active = well fitted curve in the direction sought with a large enough effect in the repeat runs; inconclusive = weak or mixed curves; inactive = flat fitted curve, though single readings scatter. % is set by controls: 0 for no effect and ±100 for the full control effect."}
{"test": "qHTS assay to test for compound auto fluorescence at 460 nm (blue) in HepG2 cell free culture (AID 720685)", "conditions": "Cell-free culture medium, blue autofluorescence 405/460 nm; series mostly up to 91.3 µM", "text": "U.S. Tox21 Program National Center for Advancing Translational Sciences [NCATS] NIH Chemical Genomics Center [NCGC] U.S. Environmental Protection Agency [EPA] National Institutes of Environmental Health Sciences [NIEHS] National Toxicology Program [NTP] U.S. Food and Drug Administration [FDA] Tox21 Assay Overview: Compound auto fluorescence often interferes with screening of the compound library against various biological targets and signaling pathways. Some of these compounds may have fluorophoric properties. Such properties may interfere with the assay outputs resulting in false positives and/or negatives. To decrease such complications and ensure the compound activities are relevant in terms of biological response, the Tox21 10K compound library was screened for auto fluorescence. From the fluorophores used as reporter signals in our screening assays, the auto fluorescence equivalencies of compounds against three fluorophores have been evaluated: Triamterene, Fluorescein and Rose Bengal sodium for blue, green and red fluorescence, respectively. The fluorescence intensities were measured using Excitation/Emission wavelengths at 405/460nm, 485/535nm and 540/590nm for blue, green and red labels, respectively. This assay includes the blue fluorescence data.\nTox21 Assay Protocol Summary: 5 uL of culture medium (MEM containing 10% FBS) per well was dispensed into black wall/clear bottom 1536-well plates using a Multidrop Combi Dispenser (ThermoFisher Scientific, Waltham, MA). After 23 nL compound or DMSO vehicle was transferred into assay plate by a pintool work station (Kalypsys, San Diego, CA), fluorescence intensities in the assay plates were measured by an Envision (PerkinElmer, Shelton, CT) plate reader using three labels for measuring blue, green and red fluorescence at […] 460, 535 and 590nm respectively."}
{"smiles": "CN[C@@H]1[C@@H](O)[C@@H](O[C@@H]2[C@H](O)[C@H](O[C@H]3OC(CN)=CC[C@H]3N)[C@@H](N)C[C@H]2N)OCC1(C)O", "note": "(stereo not given in full)", "outcome": "inactive"}
{"smiles": "CCCCCC1CCCC(=O)O1", "note": "(stereo not given)", "outcome": "inactive"}
{"smiles": "C[CH2][Ge]([Cl])([CH2]C)[CH2]C", "outcome": "inactive"}
{"smiles": "CCCCOC(=O)[C@@H](C)Oc1ccc(Oc2ccc(C(F)(F)F)cn2)cc1", "outcome": "inactive"}
{"smiles": "CCC(C)(C)C1CCC(=O)CC1", "outcome": "inactive"}
{"smiles": "O=C(O)C(=O)Nc1cccc(-c2nn[nH]n2)c1", "outcome": "inactive"}
{"smiles": "N#CCCOCCOCCC#N", "outcome": "inactive"}
{"smiles": "CC(=O)OC(C)(C)Cc1ccccc1", "outcome": "inactive"}
{"smiles": "COc1ccc(OC)c(NC(=O)CC(C)=O)c1", "outcome": "inactive"}
{"smiles": "CNC(=O)NC", "outcome": "inactive"}
{"smiles": "O=C(Oc1ccccc1C(=O)O)c1ccccc1O", "outcome": "inactive"}
{"smiles": "O=c1cc(O)c(Cl)c[nH]1", "outcome": "inactive"}
{"smiles": "CCN1CN(CC)CN(CC)C1", "outcome": "inactive"}
{"smiles": "CCC(C)(CCC(C)C)C(=O)[O-].CCC(C)(CCC(C)C)C(=O)[O-].[Zn+2]", "note": "(stereo not given)", "outcome": "inactive"}
{"smiles": "OCCCCCCCl", "outcome": "inactive"}
{"smiles": "O=[Si]=O", "outcome": "inactive"}
{"smiles": "CCCC(C)CC", "note": "(stereo not given)", "outcome": "inactive"}
{"smiles": "O=C(c1ccc2c(c1)C(=O)OC2=O)c1ccc2c(c1)C(=O)OC2=O", "outcome": "inactive"}
{"smiles": "CCOC(=O)C(C)(C)C", "outcome": "inactive"}
{"smiles": "O=C1c2ccccc2-c2ccccc21", "outcome": "inactive"}
{"smiles": "CCCCCCCCC(=O)OCC", "outcome": "inactive"}
{"smiles": "Cc1ccccc1C", "outcome": "inactive"}
{"smiles": "Nc1ccc(S(=O)(=O)Nc2ccccn2)cc1", "fluorescence, % of fluorescent control": "-0.12% [at 18.6 µM]"}
{"smiles": "COC(OC)C(C)c1ccccc1", "note": "(stereo not given)", "outcome": "inactive"}
{"smiles": "CCCCCCCCCCCCCC(=O)OC", "outcome": "inactive"}
{"smiles": "O=C1OC(=O)c2cc(Oc3ccc4c(c3)C(=O)OC4=O)ccc21", "outcome": "inactive"}
{"smiles": "CC(C)(CO)[C@@H](O)C(=O)NCCCO", "outcome": "inactive"}
{"smiles": "CC(=O)c1ccc2c(c1)CCCC2", "outcome": "inactive"}
{"smiles": "CCOC(=O)CCc1ccccc1", "outcome": "inactive"}
{"smiles": "Cc1cccc(C(=O)O)c1[N+](=O)[O-]", "outcome": "inactive"}
{"smiles": "CO/N=C(/C(=O)N[C@@H]1C(=O)N2C(C(=O)O)=C(Cn3nnc(C)n3)CS[C@H]12)c1csc(N)n1", "outcome": "inactive"}
{"smiles": "CCCCC(C)C(=O)O", "note": "(stereo not given)", "outcome": "inactive"}
{"smiles": "CC1=NN(c2ccc(S(=O)(=O)O)cc2)C(=O)C1N=Nc1ccccc1", "note": "(stereo not given)", "outcome": "inactive"}
{"smiles": "OC(CCN1CCCCC1)(c1ccccc1)c1ccccc1", "outcome": "inactive"}
{"smiles": "CCCCCCCC[Si](OCC)(OCC)OCC", "outcome": "inactive"}
{"smiles": "CCC1Nc2cc(Cl)c(S(N)(=O)=O)cc2S(=O)(=O)N1", "note": "(stereo not given)", "outcome": "inactive"}
{"smiles": "Cc1cccc(Nc2ccncc2S(=O)(=O)NC(=O)NC(C)C)c1", "fluorescence, % of fluorescent control": "-0.124% [at 18.6 µM]"}
{"smiles": "CN[C@@H]1[C@H](O)[C@H](NC)[C@H]2O[C@@]3(O)C(=O)C[C@@H](C)O[C@H]3O[C@@H]2[C@H]1O", "fluorescence, % of fluorescent control": "0.0605% [at 18.6 µM]"}
{"smiles": "O=CN1CCOCC1", "outcome": "inactive"}
{"smiles": "C=CCCCCCCCCCCC", "fluorescence, % of fluorescent control": "0.0228% [at 3.72 µM]"}
